# ± gives the standard deviation of the averaged measurements. In all, about 25,000 sequences were measured (“ln(normalized median fluorescence intensity)”: median about 10, highest 2% from about 12 on). The sample holds the highest values, similar sequences and a random draw of the others, so the mix is not that of the screen.
# Tested on: PfAP2-G AP2 domain (GST-tagged)
# Assay: gcPBM binding intensity (ln(normalized median fluorescence intensity)); higher = stronger DNA binding
# In short: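 For binding intensity, the highest Masliner-normalised natural-log median intensity across replicate spots of either probe orientation was taken. Protein bound to the array was stained with Alexa488 anti-GST antibody and scanned at 488 nm. The protein, GST-tagged P. falciparum DNA-binding domains from E. coli at about 25 μg on average, had been applied for 1 h to an Agilent 4 × 180k array of primer-extended double-stranded 36-bp intergenic genomic probes and negative controls.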
row,Sequence,gcPBM binding intensity (ln)
1,TTTTTGTTTGAACACTGTACGTATAAATATAAAAGT [XGTACX_site6476],11.7 ± 0.84
2,ATATTAGAAATATGAATAGAAAGAATATATAAGTAT [CACACA_negctrl_site682],9.76 ± 0.37
3,ACATACATACATACATACATACATACATACATACAT [XGTACX_negctrl_site315],10.6 ± 0.57
4,TATATATGTATGTATTGTACAATTAAAAATATGTAT [XGTACX_site3990],10.8 ± 0.43
5,TTTTTAATATATAAAGATAATAATAAATAAAATTCA [CACACA_negctrl_site657],9.46 ± 0.12
6,TTGGATGATTAAGGGGGACACACGTTTATATATTTA [CACACA_site338],11.4 ± 0.79
7,TATAATTATATTTGGAGTACAAATTTTTTTTTTTTT [XGTACX_site7494],11.5 ± 0.9
8,GAAAAGTAGACAATATGTACATATAGTATTTATAAA [XGTACX_site878],11.1 ± 0.69
9,TTGTGAAATAAAATTTGTACACACATATATATATAT [XGTACX_site1078],11.2 ± 0.86
10,ATAATATAATAAACGTGTACACAATTAAATTATTAT [XGTACX_site3491],11.8 ± 0.76
11,ATGAACATGTGACAATGTACATTTATATCTTAAGAA [XGTACX_site4960],10.8 ± 0.43
12,AAATAAATAAGAAACGCATGCATATATAATATATAA [TGCATGCA_site326],9.83 ± 0.057
13,GTCTTAAAAATTAAAACACACGTTCACTTTCATATT [CACACA_site5803],10.05 ± 0.021
14,TATATATATATCAAGTGTACTTGTGTTTGTAATATT [XGTACX_site8854],11.4 ± 1
15,TAAAAAAACATATATTGTACGGAGATAATAATTTTT [XGTACX_site2946],10.6 ± 0.31
16,TATATTTCAGGGGGGAGTACAAATTTTTTTATATAA [XGTACX_site1600],11.8 ± 0.87
17,AAATATATATAAGCGTGTACACATTCTGAGTGTTGT [XGTACX_site1088],11.7 ± 1.1
18,AAAAAAAAAAAAATACGTACACAAAAAATTGCAAAG [XGTACX_site5663],11.6 ± 0.81
19,TTTCAAAGGAAATGGTGTACACAATTTTTCCTTTTT [XGTACX_site2340],11.7 ± 0.88
20,AGTTATATGTACTACACACGTACACAAAATAAGATA [CACACA_site3719],11.6 ± 0.75
21,TTTCATGTTTTAAAGTGTACATAAATATATTATATG [XGTACX_site3367],11.5 ± 0.89
22,ATAATACCATTAATTTGTACATATATATTATATATA [XGTACX_site4345],10.9 ± 0.49

row,Sequence,gcPBM binding intensity (ln)
1,TTTATACAAATATGTACACACTAAATATATATTATG [CACACA_site4413],11.5 ± 0.77
2,TATGCTATTATATATGTACACACCAATTTATTTATA [CACACA_site3918],11.3 ± 0.74
3,TATATTTTTATATTTTGTACATATAGTAAATATAAA [XGTACX_site4768],10.8 ± 0.51
4,TTTTCATGTTGTAAAGCATGCTTTACTCATAAAAAA [TGCATGCA_site917],9.95 ± 0.23
5,TTTATTTTATTTTCATGTACAAAAGGGGAATAATAA [XGTACX_site2704],10.9 ± 0.71
6,TAATATAGTATAGTATGTACATATAATTAGAATATT [XGTACX_site4053],11.3 ± 0.77
7,AATTTTCAATAGTATACACACAATTCTATAAATATA [CACACA_site6650],9.84 ± 0.042
8,TATATAAATAAATGTGTACACACATTAAAATCAAAC [CACACA_site8733],11.6 ± 1.1
9,GAAATGTACAAATACGTACACACATATATATATATA [CACACA_site1541],11.6 ± 0.99
10,TAAAGAAAAAAATGTTGTACTTTATGAAACATATTT [XGTACX_site412],11.2 ± 0.79
11,TGGTTAATATGTGAAAGTACATATTATATTAAAATG [XGTACX_site2636],11.1 ± 0.58
12,ACTGTAAAAGGATTTACACACATATTTACATTTACA [CACACA_site519],10.01 ± 0.021
13,AGATAAGATATATACACACACATAAATACGTACAAA [CACACA_site6639],11.6 ± 0.78
14,GGATAAAATGCTACGAGTACATAAGCATTTTTCCCT [XGTACX_site7796],11.7 ± 1.2
15,AAAAAAAAATCATATTGTACGTAAAAAAAAAAAAAA [XGTACX_site476],11.4 ± 1
16,TAATATATTAATTTTTGTACTTAATTATATGTTTTT [XGTACX_site5654],10.9 ± 0.63
17,ATACACATATGTTAATGTACACATATATAATATTTA [XGTACX_site163],11.3 ± 0.78
18,GACTTTTCATTTATAGTGCAAGTTTTTTTTTTTTTT [GTGCAC_site9698],10.1 ± 0.23
19,GTTATTAAAAACGGGTGTACACATATATAAATATAT [XGTACX_site1234],11.6 ± 0.86
20,ATATGTATTAAGTGTACACATATAATGGGTTTGTTA [CACACA_site5682],11.7 ± 0.95
21,TATGTATTCATATGTTGTACATTATATATAATAAGT [XGTACX_site6589],11.2 ± 0.79
22,ACAAGATGATGGAAATGTACATAAAAAGAATCATAT [XGTACX_site8682],11.2 ± 0.63

# — the supplement of paper PMC11417369
